The results in this text go back to paper PMC5540273 (PLoS ONE, 2017).

SMILES strings stand for the structures.

Holding throughout (settings): concentration: 1 μM, replicates: in singlicate; n = 1
Assay [1] relates to INSR.
Assay [2] deals with IRAK1.
The test system of assay [3] is IRAK3.
The subject of assay [4] is IRAK4.
In assay [5] the test system is ITK.
Assay [6] relates to JAK1(JH1domain-catalytic).
The test system of assay [7] is JAK1(JH2domain-pseudokinase).
For assay [8], the system named is JAK2(JH1domain-catalytic).
Assay [9] relates to JAK3(JH1domain-catalytic).
Assay [10] has as its system T1, JNK1.
T1 construct: gene MAPK8

Assay [11] relates to T2, JNK2.
T2 construct: gene MAPK9

The test system of assay [12] is T3, JNK3.
T3 construct: gene MAPK10

Assay [13] concerns KIT-autoinhibited.
For assay [14], the system named is KIT.
Assay [15] relates to LATS1.
Assay [16] concerns LATS2.
In assay [17] the test system is LCK.
Assay [18] concerns LIMK1.
The subject of assay [19] is LIMK2.
In assay [20] the test system is T4, LKB1.
T4 construct: gene STK11
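Note: KINOMEscan kinase panel screen.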

As to `COc1cc(Nc2nccc(N3CCC(NC(=O)C4COc5ccccc5O4)C3)n2)cc(OC)c1OC` (stereo not shown) [GSK1379761], the “%Inh” value in assay [1] came to 0%; in assay [2] it was 61%; in [3], 76%; in assay [4], 0%; in [5] it was 4%; in [6], 7%. The “%Inh” value in [7] is 21%; in [8], 98.5%; in assay [9] it was 55%; in assay [10] it was 20%; in [11], 22%; in [12] it was 7%. For the same compound, the “%Inh” value in [13] is reported as 0%; in assay [14] it was 22%; in assay [15], 3%; in assay [16], 0%; in assay [17], 31%; in assay [18], 0%. Besides, the “%Inh” value in [19] is 4%; in [20], 27%.

Consider `COc1cccc(C2=C(N(C)c3ccccc3)C(=O)NC2=O)c1` [SB-334865], for which the “%Inh” value in [1] is given as 0%; in [2] it was 42%; in assay [3] it was 20%; in assay [4], 24%; in assay [5], 16%; in assay [6], 13%. Moreover, the “%Inh” value is recorded as 0% in [7]; 0% in assay [8]; 0% in assay [9]; 30% in assay [10]; 14% in assay [11]; 0% in assay [12]. The “%Inh” value is 0% in assay [13]; 0% in [14]; 3% in assay [15]; 0% in assay [16]; 16% in assay [17]; 0% in assay [18]. In addition, the “%Inh” value in [19] and in [20] was 0% each time.

For the compound `CN1C(=O)C(Nc2ccccc2)=C(c2ccccc2)C1=O` [SB-300079], the “%Inh” value came out at 22% in assay [1]; 16% in assay [2]; 0% in assay [3]; 0% in assay [4]; 0% in [5]; 0% in [6]. Besides, the “%Inh” value amounted to 33% in [7]; 42% in assay [8]; 2% in assay [9]; 14% in [10]; 0% in assay [11]; 0% in assay [12]. In addition, the “%Inh” value is 17% in assay [13]; 0% in assay [14]; 0% in assay [15]; 0% in [16]; 0% in assay [17]; 0% in assay [18]. The “%Inh” value came to 0% in assay [19] and 13% in assay [20].

With `COc1ccc(CNC(=O)NC2CCN(c3ccnc(Nc4ccc(F)cc4)n3)C2)cc1` (stereo not shown) [GSK1379706], the “%Inh” value stood at 17% in assay [1]; 45% in [2]; 0% in assay [3]; 0% in [4]; 8% in assay [5]; 13% in assay [6]. In addition, the “%Inh” value in assay [7] came to 0%; in assay [8] it was 39%; in assay [9] it was 0%; in [10], 19%; in assay [11], 9%; in [12] it was 13%. For the same compound, the “%Inh” value in assay [13] is 3%; in assay [14] it was 39%; in assay [15], 22%; in assay [16], 27%; in [17], 16%; in assay [18], 0%. Further, the “%Inh” value in assay [19] is given as 29%; in assay [20], 13%.

`COc1cccc(-n2cnc3c(N)ncnc32)c1` [SKF-97416]: the “%Inh” value is 0% in assay [1]; 38% in assay [2]; 42% in assay [3]; 0% in assay [4]; 0% in assay [5]; 0% in assay [6]. Further, the “%Inh” value in assay [7] was found to be 58%; in assay [8] it was 44%; in assay [9] it was 19%; in [10], 0%; in [11] it was 27%; in [12] it was 8%. For the same compound, the “%Inh” value is 23% in assay [13]; 12% in assay [14]; 8% in [15]; 1% in assay [16]; 10% in [17]; 0% in assay [18]. The “%Inh” value stood at 7% in assay [19] and 60% in [20].

As to `O=C(Nc1n[nH]c2nc(-c3ccccc3)c(Cl)cc12)C1CC1` [SB-734909], the “%Inh” value in [1] was 31%; in assay [2], 26%; in assay [3] it was 23%; in [4], 24%; in assay [5] it was 0%; in assay [6], 14%. Further, the “%Inh” value in assay [7] is on record as 22%; in assay [8], 13%; in [9], 0%; in [10] it was 56%; in assay [11], 32%; in assay [12], 29%. The “%Inh” value in assay [13] stood at 0%; in assay [14], 51%; in [15], 0%; in [16], 24%; in assay [17] it was 3%; in [18], 9%. Besides, the “%Inh” value is 12% in assay [19] and 37% in assay [20].

For the compound `COc1cc2ncn(-c3cc(OCc4ccncc4Br)c(C(N)=O)s3)c2cc1OC` [GW854278], the “%Inh” value in [1] is 1%; in [2], 3%; in assay [3], 27%; in [4], 3%; in [5], 0%; in [6], 0%. Further, the “%Inh” value in assay [7] was determined as 19%; in assay [8] it was 0%; in assay [9], 0%; in [10] it was 0%; in assay [11] it was 5%; in assay [12] it was 5%. Further, the “%Inh” value in [13] came to 5%; in assay [14] it was 24%; in assay [15], 22%; in assay [16], 0%; in assay [17], 25%; in assay [18] it was 0%. The figures for the “%Inh” value in [19] and in assay [20] were 8% and 0%, respectively.

Turning to `Cc1ccc(-c2ccc3c(ccc4sc5c(c43)NC[C@@H](C)N=C5N(C)C)n2)cn1`, the “%Inh” value in assay [1], in [2], in assay [3], in assay [4], in assay [5] and in assay [6] was 0% throughout. Further, the “%Inh” value amounted to 0% in [7]; 0% in assay [8]; 0% in assay [9]; 4% in assay [10]; 0% in assay [11]; 0% in [12]. In addition, the “%Inh” value in assay [13] is listed as 0%; in assay [14], 0%; in assay [15] it was 0%; in [16] it was 18%; in [17], 0%; in assay [18] it was 0%. The “%Inh” value in assay [19] and in assay [20] was 0% throughout.

With `Cc1cc(Nc2nc(-c3cccc(C)n3)nc3ccccc23)ccn1` [GW872411], the “%Inh” value in assay [1] is listed as 0%; in assay [2] it was 0%; in assay [3] it was 0%; in assay [4], 0%; in assay [5] it was 0%; in assay [6], 4%. Further, the “%Inh” value in assay [7] is reported as 81%; in [8], 0%; in [9] it was 0%; in assay [10] it was 0%; in assay [11], 14%; in [12], 0%. Besides, the “%Inh” value in assay [13] is reported as 2%; in assay [14] it was 0%; in [15], 0%; in assay [16], 0%; in [17] it was 0%; in [18] it was 0%. The “%Inh” value in [19] and in assay [20] was 0% in each case.

Consider `O=C(Nc1n[nH]c2nc(-c3ccccc3)c(Br)cc12)C1CC1` [SB-708998], for which the “%Inh” value in [1] came out at 7%; in assay [2], 0%; in assay [3], 0%; in assay [4], 6%; in assay [5], 1%; in [6] it was 0%. Also, the “%Inh” value in assay [7] was 0%; in assay [8], 18%; in assay [9] it was 0%; in [10], 29%; in assay [11], 0%; in assay [12], 0%. Besides, the “%Inh” value in [13] was 9%; in assay [14], 31%; in assay [15] it was 0%; in [16], 0%; in [17], 23%; in assay [18], 19%. In addition, the “%Inh” value in assay [19] is listed as 12%; in assay [20] it was 0%.

Consider `Fc1cccc(CSc2nnc(-c3ccc4c(c3)CCO4)o2)c1`, for which the “%Inh” value in assay [1] was 23%; in assay [2], 21%; in [3], 6%; in assay [4] it was 100%; in [5] it was 16%; in [6], 11%. The “%Inh” value in [7] is on record as 0%; in assay [8], 0%; in [9], 3%; in assay [10], 8%; in assay [11] it was 4%; in assay [12] it was 4%. Besides, the “%Inh” value in assay [13] is on record as 6%; in assay [14] it was 5%; in [15], 20%; in assay [16], 31%; in assay [17], 0%; in assay [18] it was 0%. In addition, the “%Inh” value in assay [19] is recorded as 0%; in [20], 16%.
